# An excerpt weighted towards active compounds, which were near 1.7% of everything screened.
# MIN6 prolif-1 = MIN6 beta-cell proliferation induction | proliferation, % at 10 µM | hit rate 0.29% among 330,000 | AID 2380 | MIN6 cells proliferation, ATPlite luminescence, 48 h; cells starved in 0.2% serum; 100% = growth in 10% serum;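 active = compounds whose signal lies at least 3.5 SD above the mean of all wells on their plate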;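 note: 0% = DMSO-treated cells in low-serum medium and 100% = 10% serum control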
# HTR5A ag ctr = counter-screen for OPRM1-OPRD1 agonists: human HTR5A agonism; hit rate 0.61% among 340,000; AID 504692; HTR5A agonist assay, luminescence, cell-based; activation, % at 9.3 µM; in the data active = activation mostly above about 9.5%, no sharp cut-off; inactive = mostly below about 7.6%;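 note: 0% = cells with vehicle only and 100% = reference agonist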
# Target sequence (P47898 whole entry, looked up): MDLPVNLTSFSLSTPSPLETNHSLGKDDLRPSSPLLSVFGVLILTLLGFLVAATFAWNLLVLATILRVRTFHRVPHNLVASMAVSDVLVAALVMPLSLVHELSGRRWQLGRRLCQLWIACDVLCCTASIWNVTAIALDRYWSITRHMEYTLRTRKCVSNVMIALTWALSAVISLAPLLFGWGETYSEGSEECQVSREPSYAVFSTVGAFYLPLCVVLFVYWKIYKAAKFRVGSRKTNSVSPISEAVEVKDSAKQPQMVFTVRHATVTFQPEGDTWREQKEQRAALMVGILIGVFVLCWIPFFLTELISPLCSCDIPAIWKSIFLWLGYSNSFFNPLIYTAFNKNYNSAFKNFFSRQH
# HTR5A inv ctr = counter-screen for OPRM1-OPRD1 inverse agonists: human HTR5A inverse agonism. HTR5A cell line, luminescence. inhibition, % at 9.3 µM. hit rate 0.083% among 340,000. P47898. AID 504634; in the data active = inhibition mostly above about 23%, no sharp cut-off; inactive = mostly below about 18%;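 note: 0% = cells with DMSO and 100% = no-cell wells with DMSO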
# V-ATPase pHluor = regulators of yeast V-ATPase proton transport; AID 504577; response, % at 10 µM; S. cerevisiae, pHLuorin cytosolic pH fluorescence; hit rate 0.37% among 350,000; in the data active = response mostly above about 7.3%, no sharp cut-off; inactive = mostly below about 5.4%; note: actives read high
# MOR-DOR inv ag = inverse agonists of human mu-delta opioid receptor heterodimerization. cell-based MOR-DOR heterodimer luminescence, inverse agonism. inhibition, % at 9.3 µM. hit rate 0.21% among 340,000; in the data active = inhibition above about 22%, passing the limit was not always enough;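 note: 0% = cells with DMSO and 100% = wells without cells with DMSO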
# OPRM1-OPRD1 ag = OPRM1-OPRD1 heterodimerization agonism; P35372+P41143; cells, luminescence; activation, % at 9.3 µM; hit rate 0.3% among 340,000; AID 504326; in the data active = activation above about 18%;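 note: 0% = vehicle-treated cells and 100% = reference agonist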
# MIN6 prolif-2 = MIN6 beta-cell replication induction, confirmed; shares compounds with MIN6 prolif-1; MIN6 beta-cell proliferation, ATPlite luminescence, 48 h; cells kept in 0.2% serum; scaled between 0.2% and 10% serum; proliferation increase, % at 50 µM; AID 463095; 920 tested, under 10 active;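 active = proliferation increase above 40% at any of the four tested concentrations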
# Starred values were filed as active, the others as inactive; . = not tested or not shown.
SMILES,MIN6 prolif-1,HTR5A ag ctr,HTR5A inv ctr,V-ATPase pHluor,MOR-DOR inv ag,OPRM1-OPRD1 ag,MIN6 prolif-2
C=CCNc1nc(N)c([N+](=O)[O-])c(NCc2ccccc2)n1,8.3*,2,-6,0,-11,2,2
Cc1ccccc1N1CCN(c2ccc(NC(=O)C3CCCCC3C(=O)O)cc2)CC1 (stereo not drawn),0,-2,-12,-3,8,-1,.
CC(=O)c1cc(C#N)c(SCc2ccc([N+](=O)[O-])cc2)nc1C,2,1,-2,3,1,0,.
COc1ccc(Cl)cc1NC(=O)c1cc(C)no1,-2,-1,5,-3,5,-1,.
Cc1ccc(C2=NNC(C(O)C(O)C(O)CO)S2)cc1 (stereo not drawn),5.8*,2,-5,6,-4,1,0
COc1ccc(-c2cn[nH]c2-c2ccc(OC)cc2O)cc1,9.3*,6,-24,-2,-5,1,-6
CCOc1ccc(NC(=O)[C@H](Cc2ccccc2)NC(=O)C2CCNCC2)cc1,-2,-5,-9,1,7,-1,.
COC(=O)C(O)(NC(=O)c1ccncc1)C(F)(F)F (stereo not drawn),-3,-1,4,2,-4,1,.
COc1ccccc1NC(=O)N1CCC(c2nc3ccccc3o2)CC1,-1,1,-8,2,17,-3,.
Cc1c(OCc2ccc([N+](=O)[O-])cc2)ccc2c3c(c(=O)oc12)CCC3,0.0*,-4,10,8,11,-2,.
O=C(COc1ccccc1)NC1C(=O)N2C(C(=O)O)=C(Cl)CSC12 (stereo not drawn),10*,1,-3,-2,7,-1,-1
CC1CC(=O)C(C(C2=C(O)CC(C)CC2=O)c2ccccc2)=C(O)C1 (stereo not drawn),.,9.3*,-38,-1,-1,0,.
CCN(CC)S(=O)(=O)c1ccc(NS(=O)(=O)CC23CCC(CC2=O)C3(C)C)cc1 (stereo not drawn),0,3,-39,1,-5,1,.
CC(=O)N1N=C(c2cccc(Br)c2)OC12CCCC2,-3,-4,10,1,9,-2,.
Cc1ccc(C(O)(C(=O)NN(C(=O)c2ccccc2)c2ccccc2)c2ccc(C)cc2)cc1,-3,0,1,-1,-9,2,.
CCOC(=O)C(C)CC(C)C(=O)N1CCOCCOCCN(C(=O)C(C)CC(C)C(=O)OCC)CCOCC1 (stereo not drawn),0,-8,22,-4,7,-1,.
C[C@H](CO)N1C[C@H](C)[C@@H](CN(C)C(=O)CN2CCOCC2)Oc2cc(Br)ccc2S1(=O)=O,.,.,.,1,.,.,.
CCc1ccc(C(=O)C(C)OC(=O)c2cccc(S(=O)(=O)N3CCOCC3)c2)cc1 (stereo not drawn),-4,-1,-7,1,1,0,.
CCOC(=O)c1sc(NC(NC(=O)c2ccco2)(C(=O)OC)C(F)(F)F)nc1C (stereo not drawn),7.6*,7,-21,1,6,-1,-2
CCOC(=O)C1(CCOc2ccccc2)CCN(Cc2ccccc2O)CC1,.,-3,12,2,-4,1,.
CC(/C=C(\NC(=O)c1ccccc1)C(=O)N=Nc1c(O)[nH]c2ccc(C)cc12)=C\c1ccccc1,-1,0,-1,1,4,-1,.
O=C(NCC(=O)N(c1ccccc1)C(C(=O)NC1CCCCC1)c1cccnc1)c1ccco1 (stereo not drawn),-2,-4,-5,2,23,-4,.
N/N=C/C(=N\Nc1ccc(Cl)cc1)C(=O)c1ccncc1,9.8*,7,8,-3,-5,1,0
COc1cccc(N2CCN(C(=O)c3cccc(NC4=NC5CS(=O)(=O)CC5S4)c3)CC2)c1 (stereo not drawn),0,1,-2,-2,4,-1,.
COCCc1ncc(CN2CCCCC2C(=O)Nc2ccc(Oc3ccccc3)nc2)cn1 (stereo not drawn),10*,1,-20,-2,11,-2,-2
SMILES,MIN6 prolif-1,HTR5A ag ctr,HTR5A inv ctr,V-ATPase pHluor,MOR-DOR inv ag,OPRM1-OPRD1 ag,MIN6 prolif-2
COC(=O)c1ccccc1S(=O)(=O)N1CCC(C(=O)OC(C)C(=O)Nc2ccccc2OC)CC1 (stereo not drawn),4,2,-6,-2,1,0,.
CC(C)(C)c1ccc(OCCCC(=O)Nc2nnc(C3CC3)s2)cc1,.,.,.,0,.,.,.
COc1ccc(CCN(Cc2ccccn2)C(=S)Nc2cccc(C)c2)cc1OC,8.7*,4,-24,-4,-21,4,-6
C=CCN1CCN(C(=O)CCc2ccccc2)CC1,3,0,-7,-3,17,-4,.
O=[N+]([O-])c1ccc(N2CCN(S(=O)(=O)c3ccccc3[N+](=O)[O-])CC2)cc1N1CCc2ccccc2C1,6.0*,-3,20,4,14,-3,.
O=C(Cc1ccc([N+](=O)[O-])cc1)Nc1cc(C(F)(F)F)cc(C(F)(F)F)c1,-3,3,6,0,-18,4,.
CCN1CCN(c2sc(S(C)(=O)=O)nc2S(=O)(=O)c2ccc(C)cc2)CC1,16*,0,-1,-1,3,-1,-3
CS(=O)(=O)N(CC(=O)Nc1ccccc1C(=O)N1CCOCC1)c1cccc(F)c1,-4,-7,19,-1,7,-2,.
CCOc1ccccc1OCC(=O)Nc1cc(C)on1,-5,-9,21,2,6,-2,.
CCOC(=O)c1cnc2ccc(C(=O)OC)cc2c1NCCc1ccc(OC)c(OC)c1,0.0*,1,-15,-1,2,0,3
Cc1ccc(S(=O)(=O)NCC(=O)NC2CC2)cc1,11*,2,-4,-4,5,-1,0
CCNC(=O)COC(=O)c1ccc(S(=O)(=O)N2CCCCCC2)cc1,5.4*,-1,22,-1,15,-3,0
O=C(NCC(=O)N(Cc1ccc(F)cc1)C(C(=O)NC1CCCC1)c1ccco1)c1ccco1 (stereo not drawn),7.1*,0,-13,0,8,-1,-2
CC1CCCN(CCCNC(=O)c2nn(C)c3c2CS(=O)(=O)c2ccccc2-3)C1 (stereo not drawn),7.0*,-2,6,-2,-1,0,0
COc1cc2c(cc1OC)/C(=C/C(=O)c1ccc([N+](=O)[O-])c(C)c1)NCC2,11*,3,-14,2,-8,2,2
CCN(C(=O)c1cc2c(=O)n3ccccc3nc2s1)C1CCCCC1,6.9*,8,3,2,-15,2,-4
Cc1cc(S(=O)(=O)Nc2ccc(C(=O)N3CCN(c4ccccc4O)CC3)cc2)ccc1F,1,14*,-15,-2,-3,0,.
Cc1ccc(-c2n[nH]c(=S)n2/N=C/C=C\c2ccccc2[N+](=O)[O-])cc1,-3,-4,9,-4,-13,3,.
Clc1ccc(CNc2nc(N3CCOCC3)nc(N3CCOCC3)n2)cc1,2,0,0,-1,4,-1,.
